Data on one compound can be found in ChEMBL document CHEMBL2218924, “A broad activity screen in support of a chemogenomic map for kinase signalling research and drug discovery” (Biochem J, 2013).

Assay [1] has as its target T1, Ephrin type-B receptor 1 (Homo sapiens) (UniProt P54762).
T1 sequence (whole entry): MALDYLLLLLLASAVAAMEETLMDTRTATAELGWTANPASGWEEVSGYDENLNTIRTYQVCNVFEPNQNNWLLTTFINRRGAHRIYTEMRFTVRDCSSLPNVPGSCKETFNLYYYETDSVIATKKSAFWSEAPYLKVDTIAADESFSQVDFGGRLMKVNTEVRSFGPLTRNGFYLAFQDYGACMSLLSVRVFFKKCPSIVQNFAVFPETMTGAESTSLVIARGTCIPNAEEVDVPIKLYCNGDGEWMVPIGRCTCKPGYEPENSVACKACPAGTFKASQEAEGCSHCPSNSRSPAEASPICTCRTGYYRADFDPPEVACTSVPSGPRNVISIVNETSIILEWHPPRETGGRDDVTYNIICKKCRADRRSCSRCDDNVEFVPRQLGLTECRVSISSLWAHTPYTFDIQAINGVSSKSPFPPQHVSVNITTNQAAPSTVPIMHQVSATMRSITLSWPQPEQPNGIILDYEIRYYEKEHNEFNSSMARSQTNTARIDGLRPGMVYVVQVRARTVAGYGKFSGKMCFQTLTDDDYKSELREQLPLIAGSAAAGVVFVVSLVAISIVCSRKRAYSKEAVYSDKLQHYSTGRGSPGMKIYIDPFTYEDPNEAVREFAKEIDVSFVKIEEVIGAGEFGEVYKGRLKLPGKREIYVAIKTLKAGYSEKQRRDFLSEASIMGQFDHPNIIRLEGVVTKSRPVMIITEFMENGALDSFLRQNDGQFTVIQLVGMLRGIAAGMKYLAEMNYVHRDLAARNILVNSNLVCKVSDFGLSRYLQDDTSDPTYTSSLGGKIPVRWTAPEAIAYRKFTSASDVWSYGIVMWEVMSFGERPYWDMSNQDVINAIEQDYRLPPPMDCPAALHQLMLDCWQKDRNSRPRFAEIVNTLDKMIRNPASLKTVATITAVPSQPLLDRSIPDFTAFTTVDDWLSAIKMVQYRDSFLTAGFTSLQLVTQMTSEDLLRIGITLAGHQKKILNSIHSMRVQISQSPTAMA
To be noted: at 10 µM.

Assay [2] deals with T2, Ephrin type-B receptor 2 (Homo sapiens) (UniProt P29323).
T2 sequence (whole entry): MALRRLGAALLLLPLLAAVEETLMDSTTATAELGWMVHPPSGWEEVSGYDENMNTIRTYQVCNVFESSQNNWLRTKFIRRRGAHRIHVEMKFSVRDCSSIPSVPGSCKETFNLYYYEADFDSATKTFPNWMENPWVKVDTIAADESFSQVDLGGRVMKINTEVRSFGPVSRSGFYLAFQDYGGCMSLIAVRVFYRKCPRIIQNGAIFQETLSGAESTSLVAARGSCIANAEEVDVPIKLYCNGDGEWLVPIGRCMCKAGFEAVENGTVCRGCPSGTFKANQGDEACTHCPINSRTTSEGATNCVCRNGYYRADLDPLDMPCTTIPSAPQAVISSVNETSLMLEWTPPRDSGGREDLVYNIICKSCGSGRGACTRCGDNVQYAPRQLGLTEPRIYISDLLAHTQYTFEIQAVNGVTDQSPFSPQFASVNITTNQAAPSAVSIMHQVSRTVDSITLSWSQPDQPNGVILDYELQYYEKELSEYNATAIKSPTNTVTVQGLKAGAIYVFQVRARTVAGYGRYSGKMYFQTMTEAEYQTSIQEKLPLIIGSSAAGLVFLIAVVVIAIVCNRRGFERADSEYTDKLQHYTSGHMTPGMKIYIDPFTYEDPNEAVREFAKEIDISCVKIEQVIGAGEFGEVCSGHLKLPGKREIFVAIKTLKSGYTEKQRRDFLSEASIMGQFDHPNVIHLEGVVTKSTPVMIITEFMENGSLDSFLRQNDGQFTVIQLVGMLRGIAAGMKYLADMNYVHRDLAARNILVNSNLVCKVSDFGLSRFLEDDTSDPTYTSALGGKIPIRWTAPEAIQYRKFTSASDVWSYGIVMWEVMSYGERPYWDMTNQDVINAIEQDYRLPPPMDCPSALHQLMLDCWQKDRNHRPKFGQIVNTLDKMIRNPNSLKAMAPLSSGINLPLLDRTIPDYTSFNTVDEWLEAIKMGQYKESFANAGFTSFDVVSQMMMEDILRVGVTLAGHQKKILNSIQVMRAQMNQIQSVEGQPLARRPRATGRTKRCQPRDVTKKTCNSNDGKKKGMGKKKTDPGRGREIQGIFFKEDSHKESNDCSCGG
To be noted: at 1 µM.

Assay [3] addresses T2, Ephrin type-B receptor 2 (Homo sapiens). The note with it: at 10 µM.
Assay [4] has as its target T3, Ephrin type-B receptor 3 (Homo sapiens) (UniProt P54753).
T3 sequence (whole entry): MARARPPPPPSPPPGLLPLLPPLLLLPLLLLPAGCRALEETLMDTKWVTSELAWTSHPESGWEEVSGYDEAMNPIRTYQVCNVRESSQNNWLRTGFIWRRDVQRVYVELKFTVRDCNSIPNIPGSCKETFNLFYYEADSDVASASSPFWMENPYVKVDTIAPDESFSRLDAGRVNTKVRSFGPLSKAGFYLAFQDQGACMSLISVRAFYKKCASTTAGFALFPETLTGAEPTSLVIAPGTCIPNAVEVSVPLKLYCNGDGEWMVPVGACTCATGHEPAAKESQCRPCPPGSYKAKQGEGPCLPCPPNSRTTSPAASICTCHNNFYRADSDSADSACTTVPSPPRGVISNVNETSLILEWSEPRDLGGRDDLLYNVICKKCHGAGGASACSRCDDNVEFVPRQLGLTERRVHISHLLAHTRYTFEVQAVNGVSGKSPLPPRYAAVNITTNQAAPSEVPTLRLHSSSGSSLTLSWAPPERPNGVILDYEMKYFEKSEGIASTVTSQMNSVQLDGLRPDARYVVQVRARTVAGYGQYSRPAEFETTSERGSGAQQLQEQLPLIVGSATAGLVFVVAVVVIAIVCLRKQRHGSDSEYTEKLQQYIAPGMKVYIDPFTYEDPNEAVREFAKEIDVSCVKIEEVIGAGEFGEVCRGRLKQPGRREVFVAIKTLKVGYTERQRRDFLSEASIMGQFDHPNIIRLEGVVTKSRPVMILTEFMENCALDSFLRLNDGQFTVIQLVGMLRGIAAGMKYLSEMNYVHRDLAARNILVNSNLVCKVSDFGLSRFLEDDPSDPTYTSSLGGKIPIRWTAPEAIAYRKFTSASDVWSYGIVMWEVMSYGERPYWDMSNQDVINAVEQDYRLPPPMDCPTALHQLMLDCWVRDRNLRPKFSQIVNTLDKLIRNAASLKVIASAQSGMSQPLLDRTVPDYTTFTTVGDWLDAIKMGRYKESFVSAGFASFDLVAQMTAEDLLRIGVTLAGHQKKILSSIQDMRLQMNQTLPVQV
To be noted: at 1 µM.

Assay [5] has as its target T3, Ephrin type-B receptor 3 (Homo sapiens). The note with it: at 10 µM.
Assay [6] addresses T4, Ephrin type-B receptor 4 (Homo sapiens) (UniProt P54760).
T4 sequence (whole entry): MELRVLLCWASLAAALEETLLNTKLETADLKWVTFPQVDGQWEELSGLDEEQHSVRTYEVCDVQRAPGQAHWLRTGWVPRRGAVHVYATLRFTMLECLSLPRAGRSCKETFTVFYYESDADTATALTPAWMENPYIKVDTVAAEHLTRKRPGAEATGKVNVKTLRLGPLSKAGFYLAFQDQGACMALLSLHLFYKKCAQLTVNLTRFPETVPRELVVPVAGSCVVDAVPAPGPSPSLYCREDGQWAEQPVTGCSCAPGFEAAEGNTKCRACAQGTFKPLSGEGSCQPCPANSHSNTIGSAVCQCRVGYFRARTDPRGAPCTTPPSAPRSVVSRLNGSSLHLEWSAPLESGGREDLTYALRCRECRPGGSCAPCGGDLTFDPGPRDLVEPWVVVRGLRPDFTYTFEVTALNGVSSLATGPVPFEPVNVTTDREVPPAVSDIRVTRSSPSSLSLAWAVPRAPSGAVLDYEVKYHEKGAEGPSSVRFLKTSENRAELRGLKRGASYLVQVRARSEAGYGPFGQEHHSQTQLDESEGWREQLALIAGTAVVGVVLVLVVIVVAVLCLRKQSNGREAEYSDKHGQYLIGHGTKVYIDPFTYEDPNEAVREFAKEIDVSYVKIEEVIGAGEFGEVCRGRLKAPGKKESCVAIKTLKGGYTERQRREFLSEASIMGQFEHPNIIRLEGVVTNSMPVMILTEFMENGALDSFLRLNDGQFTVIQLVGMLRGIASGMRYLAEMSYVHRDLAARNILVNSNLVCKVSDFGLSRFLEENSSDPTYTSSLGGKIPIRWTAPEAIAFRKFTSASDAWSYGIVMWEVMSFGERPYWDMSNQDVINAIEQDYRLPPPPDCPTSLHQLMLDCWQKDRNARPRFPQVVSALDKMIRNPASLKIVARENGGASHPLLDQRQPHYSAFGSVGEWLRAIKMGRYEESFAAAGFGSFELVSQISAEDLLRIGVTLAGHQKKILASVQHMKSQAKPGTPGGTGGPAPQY
The note with it: at 1 µM.

Assay [7] has as its target T4, Ephrin type-B receptor 4 (Homo sapiens). To be noted: at 10 µM.
Assay [8] addresses Receptor tyrosine-protein kinase erbB-4 (Homo sapiens) (UniProt Q15303). The note with it: at 1 µM.
The target is the same in assay [9]. The note with it: at 10 µM.
Assay [10] deals with Focal adhesion kinase 1 (Homo sapiens) (UniProt Q05397). To be noted: at 1 µM.
Focal adhesion kinase 1 (Homo sapiens), sequence (Q05397 2-1052 limits assumed): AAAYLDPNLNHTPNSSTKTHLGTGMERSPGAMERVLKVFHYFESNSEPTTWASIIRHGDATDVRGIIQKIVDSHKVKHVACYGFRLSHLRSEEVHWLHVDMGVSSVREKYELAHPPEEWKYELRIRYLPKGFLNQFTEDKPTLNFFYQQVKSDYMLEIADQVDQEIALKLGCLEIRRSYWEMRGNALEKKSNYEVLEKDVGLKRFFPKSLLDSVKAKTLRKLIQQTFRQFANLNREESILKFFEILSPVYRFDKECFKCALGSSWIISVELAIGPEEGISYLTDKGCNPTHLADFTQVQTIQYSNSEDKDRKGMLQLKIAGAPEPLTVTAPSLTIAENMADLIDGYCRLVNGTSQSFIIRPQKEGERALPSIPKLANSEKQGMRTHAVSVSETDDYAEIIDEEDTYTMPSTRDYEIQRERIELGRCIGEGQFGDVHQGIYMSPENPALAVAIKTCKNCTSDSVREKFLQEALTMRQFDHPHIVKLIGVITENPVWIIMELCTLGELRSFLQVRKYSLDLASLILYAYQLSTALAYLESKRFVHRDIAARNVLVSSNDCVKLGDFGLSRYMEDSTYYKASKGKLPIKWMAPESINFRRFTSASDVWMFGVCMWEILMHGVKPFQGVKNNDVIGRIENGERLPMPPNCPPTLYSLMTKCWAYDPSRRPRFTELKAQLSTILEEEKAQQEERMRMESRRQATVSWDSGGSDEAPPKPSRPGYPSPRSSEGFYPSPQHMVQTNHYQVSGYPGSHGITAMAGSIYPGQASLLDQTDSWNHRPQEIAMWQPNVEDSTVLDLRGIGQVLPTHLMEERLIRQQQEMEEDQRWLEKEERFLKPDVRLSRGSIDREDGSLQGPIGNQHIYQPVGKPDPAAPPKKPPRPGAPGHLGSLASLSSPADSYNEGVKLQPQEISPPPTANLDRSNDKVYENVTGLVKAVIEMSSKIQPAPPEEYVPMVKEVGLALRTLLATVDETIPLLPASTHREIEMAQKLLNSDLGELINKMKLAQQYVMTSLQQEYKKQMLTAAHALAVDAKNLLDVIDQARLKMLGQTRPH

Receptor tyrosine-protein kinase erbB-4 (Homo sapiens), sequence (Q15303 whole entry): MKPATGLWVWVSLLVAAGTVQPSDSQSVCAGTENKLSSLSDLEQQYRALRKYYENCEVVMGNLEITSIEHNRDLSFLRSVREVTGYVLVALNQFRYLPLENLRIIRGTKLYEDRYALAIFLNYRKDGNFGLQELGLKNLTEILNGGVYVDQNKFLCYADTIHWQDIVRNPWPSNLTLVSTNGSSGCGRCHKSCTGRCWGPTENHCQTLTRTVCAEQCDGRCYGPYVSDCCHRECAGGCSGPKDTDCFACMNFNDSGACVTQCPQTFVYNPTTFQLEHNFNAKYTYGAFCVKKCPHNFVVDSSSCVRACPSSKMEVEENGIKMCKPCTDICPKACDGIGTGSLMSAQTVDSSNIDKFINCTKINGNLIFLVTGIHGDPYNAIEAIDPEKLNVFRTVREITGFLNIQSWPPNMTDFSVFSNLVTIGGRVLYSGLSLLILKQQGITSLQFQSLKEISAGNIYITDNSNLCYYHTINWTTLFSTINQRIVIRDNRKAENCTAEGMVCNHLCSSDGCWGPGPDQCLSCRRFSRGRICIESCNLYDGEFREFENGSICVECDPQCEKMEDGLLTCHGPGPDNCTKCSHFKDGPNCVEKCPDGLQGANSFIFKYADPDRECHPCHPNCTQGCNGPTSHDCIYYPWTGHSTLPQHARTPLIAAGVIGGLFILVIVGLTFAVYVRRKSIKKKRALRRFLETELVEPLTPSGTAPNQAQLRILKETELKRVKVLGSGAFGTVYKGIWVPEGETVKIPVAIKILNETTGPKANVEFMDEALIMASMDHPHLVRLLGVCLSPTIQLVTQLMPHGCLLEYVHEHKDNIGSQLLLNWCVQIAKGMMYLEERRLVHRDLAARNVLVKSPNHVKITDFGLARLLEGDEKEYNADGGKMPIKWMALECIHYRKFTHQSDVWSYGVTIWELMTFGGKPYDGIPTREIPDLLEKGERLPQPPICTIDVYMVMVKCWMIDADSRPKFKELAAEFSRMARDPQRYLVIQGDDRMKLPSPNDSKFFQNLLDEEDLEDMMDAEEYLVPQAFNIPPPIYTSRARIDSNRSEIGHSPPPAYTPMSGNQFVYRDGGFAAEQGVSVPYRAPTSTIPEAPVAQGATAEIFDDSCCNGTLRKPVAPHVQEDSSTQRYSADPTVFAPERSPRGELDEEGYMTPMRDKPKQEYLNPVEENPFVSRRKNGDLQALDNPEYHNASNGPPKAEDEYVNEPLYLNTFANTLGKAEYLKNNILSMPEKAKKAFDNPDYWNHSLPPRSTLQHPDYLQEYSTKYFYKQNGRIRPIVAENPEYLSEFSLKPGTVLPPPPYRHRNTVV

The residual activity is the signal under treatment as a percentage of the control signal. `CN(C)c1ccc(/C=C2\C(=O)Nc3ccccc32)cc1`: the residual activity in [1] is 80%; in [2], 112%; in assay [3], 130%; in assay [4] it was 108% (inactive); in assay [5] it was 123%; in assay [6], 97%. The residual activity in assay [7] is 121%; in [8] it was 115%; in [9] it was 82%; in assay [10], 82%.
